Active and inactive are the calls of the source. Unless noted, how the calls were made is not given here.
Legend:
[1] = anti-His antibody binders, primary screen, artefact control for SMM control protein annotation, biochemical, small-molecule microarray, 635 nm fluorescence (AID 1128); settings: anti-His Alexa647 antibody binding, higher = more signal;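 further: score merges feature fluorescence with signal-to-noise for each printed compound spot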
[2] = system: Human papillomavirus type 1a E7 protein (residues 1-88); test: HPV1a E7 small-molecule binders, primary screen, biochemical, small-molecule microarray, residues 1-88, 635 nm (AID 1129); settings: small-molecule microarray binding, fluorescence 635 nm; higher = more signal
[3] = target: Focal adhesion kinase 1 (Homo sapiens) (UniProt Q05397); test: small-molecule microarray binders of FAK, primary screen, biochemical, 635/667 nm fluorescence, BSA, DTT (AID 1130); settings: PTK2 binding, 635 nm fluorescence, higher = more signal;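 further: composite of spot emission at 667 nm and signal to noise over triplicate slides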
[4] = system: Fibrinogen (Alexa647-labelled); test: fibrinogen binders on compound microarrays, profiling panel, artefact control for SMM control-protein annotation, biochemical, small-molecule microarray, 635/667 nm fluorescence (AID 1131); settings: fibrinogen-A647 binding fluorescence, higher = more signal;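 further: z-score merges 667 nm fluorescence with per-spot signal-to-noise over triplicate slides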
[5] = target: Follistatin (Homo sapiens) (UniProt P19883); test: follistatin binders on small-molecule microarrays, primary screen, biochemical, small-molecule microarray, 635/667 nm fluorescence (AID 1132); settings: FST binding, 635 nm fluorescence, higher = more signal
[6] = target: Fibroblast growth factor 2 (Homo sapiens) (UniProt P09038); test: FGF2 binders on small-molecule microarrays, primary screen, biochemical, small-molecule microarray, 635/667 nm fluorescence (AID 1133); settings: small-molecule microarray binding, FGF2, fluorescence 635/667; higher = more signal
[7] = mitochondrial membrane potential change in A549 cells, profiling panel, cell-based, JC-1 fluorescence, basal, 24 h, 100 nL (AID 1138); settings: higher = more signal;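 further: A549 lung adenocarcinoma cells under basal conditions with no added stimulus; test concentration not given here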
Lefty1 = Lefty1 binders on small-molecule microarrays, primary screen, biochemical, small-molecule microarray, 635/667 nm fluorescence (AID 1139); settings: small-molecule microarray binding, fluorescence 635/667; higher = more signal
[8] = system: wheat germ agglutinin (Triticum aestivum), Alexa647-labelled; test: wheat germ agglutinin binders on compound microarrays, profiling panel, artefact control for SMM control-protein annotation, biochemical, small-molecule microarray, 635/667 nm fluorescence (AID 1140); settings: WGA-A647 binding, 635 nm fluorescence, higher = more signal;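 further: score merges 667 nm feature emission with signal to noise over triplicate slides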
[9] = target: Luciferin 4-monooxygenase (Photinus pyralis) (UniProt P08659); test: firefly luciferase enzyme inhibitors, primary screen, biochemical, luminescence, purified enzyme, 2006 set (AID 1141); settings: SteadyGlo luminescence, 30 min, higher = more signal, called active from +8 up or from −8 down;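 further: cell-free assay with purified firefly luciferase at 100 ng per well in PBS; test concentration not given here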
[10] = system: Wnt5a (protein binding on small-molecule microarray); test: Wnt5a binders on small-molecule microarray, primary screen, biophysical, 635/667 nm fluorescence (AID 1142); settings: 635 nm fluorescence, higher = more signal;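 further: fluorescence read at 667 nm with signal to noise per printed feature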
[11] = cell viability in Huh7 cells, primary screen, cytotoxicity control for HCV replication inhibitor project, CellTiter-Glo luminescence, basal, 48 h (AID 1143); settings: Huh7 HCV replicon, higher = more signal, called active from +8 up or from −8 down;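 further: Huh7 hepatoma cells carrying a hepatitis C replication reporter with no stimulus; test concentration not given here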
[12] = P. aeruginosa biofilm formation inhibitors, primary screen, PAO1 strain, BacTiter-Glo luminescence, LB-PBS (AID 1144); settings: 12 h, higher = more signal
[13] = CREB reporter modulators without forskolin, primary screen, cell-based, PC12, CRE-LacZ reporter, unstimulated (AID 1145); settings: no forskolin, luminescence, 4.5 h, higher = more signal, called active from +8 up or from −8 down
[14] = CREB reporter modulators under forskolin, primary screen, cell-based, PC12, CRE-LacZ reporter, forskolin-stimulated (AID 1146); settings: luminescence, 4.5 h, higher = more signal, called active from +8 up or from −8 down;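 further: PC12 cells with 6xCRE LacZ reporter stimulated by forskolin 10 µM; beta-galactosidase reporter signal reflecting CREB driven transcription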
[15] = target: Streptavidin (Streptomyces avidinii) (UniProt P22629); test: streptavidin binders on small-molecule microarray, primary screen, artefact control for SMM compound annotation, biophysical, 635/667 nm fluorescence (AID 1147); settings: streptavidin binding, higher = more signal;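 further: signal reflects streptavidin binding to arrayed compounds as a control protein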
[16] = small-molecule binders of probe aInhba, primary screen, biochemical, small-molecule microarray, 635/667 nm fluorescence (AID 1148); settings: higher = more signal;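 further: score merges 667nm spot fluorescence with signal-to-noise for antibody binding to printed compounds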
Torsin-1A (Homo sapiens) [17] = target: Torsin-1A (Homo sapiens) (UniProt O14656); test: torsin A binders from cell lysate, primary screen, small-molecule microarray, wild-type, 635/667 nm (AID 1149); settings: COS7 hTOR1A-WT lysate, 635 nm fluorescence, higher = more signal
Torsin-1A (Homo sapiens) [18] = target: Torsin-1A (Homo sapiens) (UniProt O14656); test: small-molecule binders of mutant TOR1A in lysate, primary screen, cell lysate, small-molecule microarray, COS7 lysate, 635/667 nm fluorescence (AID 1150); settings: COS7 hTOR1A mutant lysate, 635 nm fluorescence, higher = more signal;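 further: score pools 667 nm emission and signal to noise measuring lysate protein binding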
[19] = system: Sonic hedgehog protein (Shh); test: small-molecule binders of Shh protein, primary screen, biochemical, small-molecule microarray, 635/667 nm fluorescence (AID 1151); settings: small-molecule microarray binding, 635 nm fluorescence; higher = more signal;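 further: Shh protein binding to compounds spotted on small-molecule microarray slides; score combines spot fluorescence intensity with signal-to-noise across triplicate slides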

Sequence of Streptavidin (Streptomyces avidinii) (P22629 whole entry, looked up): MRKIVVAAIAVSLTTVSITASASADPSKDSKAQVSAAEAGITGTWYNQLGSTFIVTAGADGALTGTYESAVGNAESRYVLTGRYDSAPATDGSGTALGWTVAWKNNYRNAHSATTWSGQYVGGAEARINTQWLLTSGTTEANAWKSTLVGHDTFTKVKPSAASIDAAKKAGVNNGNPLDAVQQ
Sequence of Fibroblast growth factor 2 (Homo sapiens) (P09038 whole entry, looked up): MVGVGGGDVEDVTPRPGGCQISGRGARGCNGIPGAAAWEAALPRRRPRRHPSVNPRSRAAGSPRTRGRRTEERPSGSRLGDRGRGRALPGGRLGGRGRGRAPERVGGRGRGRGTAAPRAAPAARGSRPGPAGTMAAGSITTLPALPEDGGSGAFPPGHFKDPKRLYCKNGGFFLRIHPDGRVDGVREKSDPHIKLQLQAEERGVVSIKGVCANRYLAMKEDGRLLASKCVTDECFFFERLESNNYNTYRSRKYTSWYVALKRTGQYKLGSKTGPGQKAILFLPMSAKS
Sequence of Focal adhesion kinase 1 (Homo sapiens) (Q05397 whole entry, looked up): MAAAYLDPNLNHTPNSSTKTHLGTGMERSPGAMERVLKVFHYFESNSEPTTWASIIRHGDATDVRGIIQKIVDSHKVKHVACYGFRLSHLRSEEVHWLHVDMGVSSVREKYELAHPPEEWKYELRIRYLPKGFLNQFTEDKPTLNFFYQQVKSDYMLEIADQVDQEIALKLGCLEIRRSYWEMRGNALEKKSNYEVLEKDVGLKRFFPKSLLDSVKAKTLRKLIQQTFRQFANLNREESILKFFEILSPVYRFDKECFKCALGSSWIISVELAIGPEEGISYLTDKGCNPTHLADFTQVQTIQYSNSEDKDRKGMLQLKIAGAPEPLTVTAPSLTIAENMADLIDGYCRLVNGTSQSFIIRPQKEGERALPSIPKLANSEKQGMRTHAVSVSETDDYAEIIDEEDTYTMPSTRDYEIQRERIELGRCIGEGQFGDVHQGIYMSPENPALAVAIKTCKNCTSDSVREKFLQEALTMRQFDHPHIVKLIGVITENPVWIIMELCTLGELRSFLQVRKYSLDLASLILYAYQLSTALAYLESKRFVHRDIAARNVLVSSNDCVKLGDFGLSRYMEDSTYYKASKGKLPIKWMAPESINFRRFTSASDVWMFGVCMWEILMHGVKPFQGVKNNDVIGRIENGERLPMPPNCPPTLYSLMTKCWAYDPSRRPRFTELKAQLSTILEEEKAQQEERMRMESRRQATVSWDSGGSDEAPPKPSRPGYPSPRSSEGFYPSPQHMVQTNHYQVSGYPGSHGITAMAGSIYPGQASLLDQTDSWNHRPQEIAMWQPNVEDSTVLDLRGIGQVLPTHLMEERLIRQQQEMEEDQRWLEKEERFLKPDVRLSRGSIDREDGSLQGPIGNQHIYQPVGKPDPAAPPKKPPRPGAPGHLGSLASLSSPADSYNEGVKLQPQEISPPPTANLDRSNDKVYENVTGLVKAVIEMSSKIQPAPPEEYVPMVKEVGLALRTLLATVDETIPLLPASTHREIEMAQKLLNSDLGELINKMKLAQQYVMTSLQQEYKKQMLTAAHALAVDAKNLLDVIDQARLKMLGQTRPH
Sequence of Luciferin 4-monooxygenase (Photinus pyralis) (P08659 whole entry, looked up): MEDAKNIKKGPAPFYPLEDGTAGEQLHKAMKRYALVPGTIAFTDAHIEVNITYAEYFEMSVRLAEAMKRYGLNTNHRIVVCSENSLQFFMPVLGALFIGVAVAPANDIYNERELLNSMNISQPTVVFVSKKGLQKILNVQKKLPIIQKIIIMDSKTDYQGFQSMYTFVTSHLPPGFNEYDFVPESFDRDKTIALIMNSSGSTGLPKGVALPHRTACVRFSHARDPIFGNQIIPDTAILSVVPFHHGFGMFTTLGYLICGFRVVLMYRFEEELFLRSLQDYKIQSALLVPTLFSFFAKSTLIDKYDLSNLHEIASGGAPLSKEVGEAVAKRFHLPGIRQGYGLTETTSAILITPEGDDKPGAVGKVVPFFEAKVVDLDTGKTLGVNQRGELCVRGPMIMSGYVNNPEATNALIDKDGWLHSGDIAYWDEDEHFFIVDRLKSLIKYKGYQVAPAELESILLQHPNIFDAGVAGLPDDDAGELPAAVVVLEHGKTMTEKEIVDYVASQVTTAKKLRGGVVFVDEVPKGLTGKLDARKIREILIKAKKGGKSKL
Sequence of Torsin-1A (Homo sapiens) (O14656 whole entry, looked up): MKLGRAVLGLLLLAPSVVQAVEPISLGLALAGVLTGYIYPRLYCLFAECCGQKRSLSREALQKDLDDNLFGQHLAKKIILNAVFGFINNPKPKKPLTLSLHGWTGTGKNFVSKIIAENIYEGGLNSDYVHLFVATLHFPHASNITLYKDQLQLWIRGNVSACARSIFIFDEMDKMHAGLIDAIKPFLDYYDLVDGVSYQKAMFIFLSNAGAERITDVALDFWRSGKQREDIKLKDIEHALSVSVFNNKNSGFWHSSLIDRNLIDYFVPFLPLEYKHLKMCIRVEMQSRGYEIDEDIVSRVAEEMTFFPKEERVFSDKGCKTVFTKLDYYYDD
Sequence of Follistatin (Homo sapiens) (P19883 whole entry, looked up): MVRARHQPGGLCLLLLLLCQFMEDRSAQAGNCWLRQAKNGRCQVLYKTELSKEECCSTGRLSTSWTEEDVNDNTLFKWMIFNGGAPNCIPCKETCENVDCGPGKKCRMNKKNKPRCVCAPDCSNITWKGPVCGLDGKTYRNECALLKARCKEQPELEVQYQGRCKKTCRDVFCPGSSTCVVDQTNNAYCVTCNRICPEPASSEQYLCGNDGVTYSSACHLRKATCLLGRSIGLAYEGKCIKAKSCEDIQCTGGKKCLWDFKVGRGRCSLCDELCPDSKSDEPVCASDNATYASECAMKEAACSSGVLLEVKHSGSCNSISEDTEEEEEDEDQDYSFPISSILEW

| Compound | composite z-score [1] | composite z-score [2] | composite z-score [3] | composite z-score [4] | composite z-score [5] | composite z-score [6] | z-score [7] | composite z-score (Lefty1) | composite z-score [8] | z-score [9] | composite z-score [10] | z-score [11] | z-score [12] | z-score [13] | z-score [14] | composite z-score [15] | composite z-score [16] | composite z-score (Torsin-1A (Homo sapiens) [17]) | composite z-score (Torsin-1A (Homo sapiens) [18]) | composite z-score [19] |
| --- | --- | --- | --- | --- | --- | --- | --- | --- | --- | --- | --- | --- | --- | --- | --- | --- | --- | --- | --- | --- |
| C=CCC(OC(C)=O)[C@@H]1[C@@H](N(Cc2ccc(-c3cccc(C(F)(F)F)c3)o2)C(=O)Cc2ccc(F)cc2)c2cc(OCCCO)ccc2N1C(=O)c1ccc2ccccc2c1 (stereo not given in full) | -0.118 | -0.783 | -0.192 | -1.67 | 0.426 | -0.451 | 0.637 | 0.479 | -0.486 | 0.354 (inactive) | -0.314 | -0.376 (inactive) | -0.25 (inactive) | 0.279 (inactive) | 0.914 (inactive) | -0.488 | -0.2 | -0.954 | -0.244 | 0.718 |
| COCCOC(=O)N1C(=O)[C@@]2(c3cc(C#CC4(O)CCCCCC4)ccc31)[C@H](c1ccc(OCCO)cc1)N1[C@H](c3ccccc3)[C@H](c3ccccc3)OC(=O)[C@H]1[C@@H]2C(N)=O | 1.43 | 1.15 | 0.528 | 0.892 | 1.38 | 1.55 | -1.27 | 1.38 | 0.613 | -0.608 (inactive) | 0.437 | -4.15 (inactive) | 0.323 (inactive) | 0.468 (inactive) | 0.595 (inactive) | 0.213 | 0.0804 | 0.974 | 0.861 | 1.33 |
| CC(=O)n1cc(C(O)C2C=CC3C(=O)N(c4ccccc4)C(=O)C3N2Nc2ccccc2F)c2ccccc21 (stereo not given) | 1.01 | 0.726 | 0.251 | 1.02 | -1.04 | -0.89 | -1.16 | -0.274 | 0.0832 | 1.34 (inactive) | -0.296 | -3.27 (inactive) | -1.69 (inactive) | -0.172 (inactive) | 0.499 (inactive) | 0.0289 | -0.157 | -0.561 | 0.495 | -0.813 |
| O=C1C2C=CC(C(O)C(c3ccccc3)c3ccccc3)N(Nc3ccccc3)C2C(=O)N1c1ccccc1 (stereo not given) | 0.59 | 1.28 | 0.175 | 1.03 | 1.29 | 0.472 | 0.0105 | 0.707 | 0.882 | -1.05 (inactive) | 0.422 | -0.374 (inactive) | -1.06 (inactive) | 0.629 (inactive) | -0.222 (inactive) | 0.828 | 0.271 | 0.616 | 0.984 | 0.734 |
| [N-]=[N+]=NCc1ccccc1C[C@@]1(C(=O)O)N=C(c2ccc(OCCCO)cc2)O[C@@H]1c1ccccc1CN=[N+]=[N-] | 0.705 | 1.17 | -0.0333 | 0.989 | 1.02 | 0.679 | -0.253 | 0.594 | 0.51 | -0.593 (inactive) | 0.561 | -1.96 (inactive) | -0.595 (inactive) | -0.996 (inactive) | -1.4 (inactive) | 0.465 | 0.353 | 1.28 | 0.171 | 0.447 |

From PubChem BioAssay
